aGlu spleen mod – lysosomal alpha-glucosidase (human) modulation; AID 2112; P10253; 0.006% of 240,000 active; human spleen homogenate, 4-MU-alpha-glucoside fluorescence; Potency, µM (series often up to 79.9 µM), without a hit: top-dose activity change, negative = inhibition, hits mostly inhibitors;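 note: potency is the fitted concentration of half-maximal effect; 0% = enzyme with vehicle and -100% = no enzyme basal signal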
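AC50 values come from Hill-equation fits of concentration-response data, normalized to no-enzyme and full-activity controls. Enzyme source: 1 ug human spleen homogenate; 1 mM fluorogenic 4-MU glucoside, pH 5.0 citrate buffer, 37 C, 40 min.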
GAA glycogen – inhibitors or activators of human alpha-glucosidase glycogen cleavage; recombinant GAA, glycogen substrate, Amplex Red glucose oxidase fluorescence; 0.38% of 300,000 active; Potency, µM (titrated, usually from 76.4 µM), for the others: at the highest dose activity change, negative = inhibition, usual class: inhibitors; P10253;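 note: potency is the fitted concentration of half-maximal effect; 0% = full enzyme reaction and -100% = no-enzyme basal signal; the screen sought inhibitors and activators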
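Recombinant human enzyme (4 nM); glycogen substrate; 37 C, 40 min, pH 5.0. Readout: coupled glucose oxidase/Amplex Red fluorescence.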
N370S GC – inhibits or activates N370S mutant glucocerebrosidase; N370S GC spleen homogenate, 4MU-glucoside fluorescence; P04062; Potency, µM (titrated, usually from 59.4 µM), for inactives: at the highest dose activity change, negative = inhibition, hits mostly inhibitors; 0.092% of 330,000 active; AID 2101;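 note: potency is the fitted concentration of half-maximal effect; 0% = full enzyme activity and -100% = no enzyme basal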
aGal spleen mod – alpha-galactosidase A (human) modulation; P06280; human spleen homogenate, 4MU-alpha-Gal fluorescence, 40 min; Potency, µM (series often up to 80 µM), for the others: at the top dose activity change, negative = inhibition, most hits filed as inhibitors; 0.008% of 240,000 active; AID 2107;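 note: potency is the fitted concentration of half-maximal effect; 0% = enzyme with vehicle and -100% = no enzyme basal signal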
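qHTS titration in buffer at pH 5.0. Alpha-galactosidase activity in spleen homogenate was measured via 4-methylumbelliferone release from 1 mM fluorogenic substrate after 40 min at 37C and a pH 10 stop. AC50 came from Hill fits of control-normalized data.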
GLA inh pH 4.5 – blocks human alpha-galactosidase A at pH 4.5 | P06280 | purified enzyme, 4-MU-alpha-Gal fluorescence, pH 4.5 | activity change, negative = inhibition, % at 105 µM | 230,000 tested, under 10 active;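 note: 0% = full activity with enzyme and -100% = basal without enzyme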
Target sequence (P06280 whole entry, looked up): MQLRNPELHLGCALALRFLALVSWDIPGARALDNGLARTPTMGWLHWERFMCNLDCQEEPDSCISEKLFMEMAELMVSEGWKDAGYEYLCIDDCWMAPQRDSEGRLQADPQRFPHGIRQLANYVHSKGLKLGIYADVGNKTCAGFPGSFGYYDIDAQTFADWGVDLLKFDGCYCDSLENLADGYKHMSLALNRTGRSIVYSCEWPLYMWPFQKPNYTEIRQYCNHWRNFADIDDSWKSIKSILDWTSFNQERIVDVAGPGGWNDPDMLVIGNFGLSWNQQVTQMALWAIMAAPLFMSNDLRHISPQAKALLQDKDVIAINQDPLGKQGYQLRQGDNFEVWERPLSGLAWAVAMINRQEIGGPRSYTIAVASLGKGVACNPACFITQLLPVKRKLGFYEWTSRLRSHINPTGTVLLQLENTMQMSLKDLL
GAA inh – alpha-glucosidase (human) inhibition; P10253; purified human GAA, 4-MU-alpha-glucoside fluorescence; Potency, µM (titrated, usually from 76.9 µM), for inactives: at the top dose activity change, negative = inhibition, hits mostly inhibitors; 0.005% of 200,000 active;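 note: potency is the fitted concentration of half-maximal effect; plate controls were uninhibited enzyme wells for no effect and no-enzyme background for full effect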
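Endpoint fluorogenic read: 20 min room-temperature reaction of 4 nM human alpha-glucosidase with 400 uM 4-methylumbelliferyl-alpha-D-pyranoside, pH 5.0, quenched with 1M NaOH/1M glycine pH 10. AC50 from Hill modeling.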
The depositor's hits bear a star; ? = inconclusive; . = not tested or not shown; [ ] = another dose, or the depositor's remark. Rows were chosen to be rich in hits. Some 0.43% of all compounds tested hit in one or more screens of this group. Calls come from the whole dose curve; as a rule, active = well fitted curve in the direction sought with a large enough effect; inconclusive = small, poorly fitted or top-dose-only effect, or another doubt; inactive = no such curve, though single readings can be large; an effect the other way counts as inactive or inconclusive.

SMILES	aGlu spleen mod	GAA glycogen	N370S GC	aGal spleen mod	GLA inh pH 4.5	GAA inh
CC(C)CCC[C@@H](C)[C@@H]1CC[C@H]2C3=CC=C4CC(O)CC[C@]4(C)[C@H]3CC[C@@]21C (stereo partly specified)	-3%	.	-11%	-6%	.	.
C=CCOc1cccc(CNc2ccc3[nH]c(=O)[nH]c3c2)c1	-1%	28µM*	-13%	-8%	-4	-2%
Cc1c(N/C=C/C(=O)c2ccc(Cl)cc2)c(=O)n(-c2ccccc2)n1C	-11%	14µM*	18%	-8%	-4	-3%
CNNC(=S)Nc1cccc(C(F)(F)F)c1	0%	-29%	11%	4%	-10	-1%
CC(C)C[C@H](NC(=O)[C@H](CCCCN)NC(=O)[C@H](CCCNC(=N)N)NC(=O)[C@H](C)NC(=O)[C@H](CO)NC(=O)[C@H](CCCCN)NC(=O)[C@H](CCCNC(=N)N)NC(=O)[C@H](C)NC(=O)CNC(=O)[C@@H](NC(=O)[C@H](Cc1ccccc1)NC(=O)CNC(=O)CNC(=O)[C@@H](N)Cc1ccccc1)[C@@H](C)O)C(=O)N[C@@H](C)C(=O)N[C@@H](CC(N)=O)C(=O)N[C@@H](CCC(N)=O)C(=O)O	10%	.	-1%	7%	.	.
COC(=O)c1[nH]c2cc(OC)c(OC)cc2c1NC(=O)Oc1ccccc1	-3%	35µM*	-6%	4%	-2	?
O=C1c2ccccc2CCC1CNCCc1ccc(O)cc1 (stereo unspecified)	1%	.	1%	-15%	.	.
Oc1ccc(-c2nc3ncccn3c2Nc2ccc3c(c2)OCCO3)cc1	-12%	25µM*	.	-7%	0	-7%
COc1ccc(C(CNC(=O)c2ccc(NS(=O)(=O)c3ccc(F)c(C)c3)cc2)N2CCOCC2)cc1 (stereo unspecified)	.	.	14µM*	.	.	.
CSc1ccccc1NC(=O)CN(C)CC(=O)Nc1cc(C)ccc1C	-3%	18%	-4%	-10%	-4	-11%
CN1[C@@H]2CC(OC(=O)[C@H](CO)c3ccccc3)C[C@@H]1[C@H]1O[C@H]12 (stereo partly specified)	-8%	.	-3%	1%	-2	.
CC(C)C/C(O)=C/c1nc2cc(Cl)ccc2oc1=O	-6%	?	2%	-8%	2	0%
O=C(O)C[C@@H]1C(=O)O[C@@H]2C(COC(=O)c3cc(O)c(O)c(O)c3)O[C@@H](OC(=O)c3cc(O)c(O)c(O)c3)[C@@H](OC(=O)c3cc(O)c(O)c4c3[C@H]1[C@H](O)C(=O)O4)[C@H]2OC(=O)c1cc(O)c(O)c(O)c1 (stereo partly specified)	?	1.6µM*	-19%	10%	-1	.
Cc1ccc(N(C)C(=O)N2CCN(S(=O)(=O)c3ccc(C)cc3)CC2)cc1	-28%	-1%	1%	-2%	-9	?
S=C(NCc1ccncc1)Nc1ccc(Br)cc1	.	-6%[76.3 µM]	18µM*	.	.	.
N#Cc1c(/N=C/c2ccco2)sc2c1CCC2	4%	22µM*	5%	-16%	-3	-10%
CC1(C)CC(O)C(C)(C)N1O (stereo unspecified)	-10%	16µM*	7%	-16%	-12	-8%
Cc1cc(C)c(S(=O)(=O)Nc2ccc(O)cc2)cc1C	0%	14µM*	6%	2%	-4	-1%
C/C=C1\COC(C(=O)NC)(C(F)(F)F)C=C1C=C1CCCCC1 (stereo unspecified)	-13%	.	-2%	9%	.	.
c1ccc(-c2nc(NCc3cccnc3)c3ccccc3n2)cc1	4%	3%	?	1%	-1	-6%
COc1ccc(NCc2nnc(SCC(=O)c3ccc(OC)cc3)n2C)cc1	-1%	12µM*	-23%	-4%	2	7%
CC(=O)N1CCN(c2ccc(NCc3ccccc3)cc2)CC1	-10%	14µM*	-21%	-2%	-8	-3%
O=[N+]([O-])c1ccc(N/N=C/c2c[nH]c3ccccc23)cc1	-20%	18µM*	.	-12%	-1	4%
COc1ccc(CNc2nc(NCc3ccc(OC)cc3)c3ncn(C4CCCCC4)c3n2)cc1	-1%	.	21%	-4%	.	.

Screens as filed in PubChem BioAssay.
